Screens deposited in PubChem BioAssay by National Center for Advancing Translational Sciences (NCATS).
This is a sample that favours compounds with a hit; in the whole collection about 3.2% have one here.
RE007 growth inh = less growth of the S. pombe RE007 Vpr strain. S. pombe RE007 Vpr strain, BacTiter-Glo ATP luminescence, 24 h. Potency, µM (series often up to 92.2 µM), actives largely listed as inhibitors. 360,000 tested, 0.21% active; active = well fitted falling curve with a large enough effect; inconclusive = small, poorly fitted or top-dose-only effect; inactive = no such curve, though single readings can be large or run the other way; note: nearly all actives have a fitted effect of over 50% in size
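Fission yeast strain RE007, carrying one chromosomally integrated HIV-1 vpr copy, was seeded at OD 0.01 in PMG+AL medium with 23 nL pinned compound. After 24 h at 30 °C and 99% humidity, viability was read by BacTiter-Glo luminescence.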
Sm TGR inh = blocks Schistosoma mansoni thioredoxin glutathione reductase; Q962Y6; Potency, µM (highest dose often 114 µM), usual class: inhibitors; 360,000 tested, 3% active; purified TGR, DTNB reduction, TNB absorbance 405 nm; note: nearly all actives have a fitted effect of over 60% in size
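TGR 20 nM + NADPH 100 uM (dispensed conc.), cpd preinc 15 min RT; start with NADPH (500 uM addition) then DTNB (15 mM addition). Kinetic TNB absorbance, 405 nm filter. Four-parameter Hill fit across titration.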
TbPYK inhibitor = inhibitors of Trypanosoma brucei pyruvate kinase; Q57TT1; TbPYK enzyme, Kinase-Glo Plus ATP luminescence, 45 min; Potency, µM (series often up to 76.8 µM), most hits filed as inhibitors; 410,000 tested, 0.12% active; AID 624173; note: nearly all actives have a fitted effect of over 50% in size
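ADP (130 uM final) triggers the TbPYK reaction after compound addition; incubation is 45 min at room temperature. Kinase-Glo Plus is then added and luminescence imaged. Normalized data are fitted to concentration-effect curves.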
LmPK inh = blocks Leishmania mexicana pyruvate kinase activity. Q27686. 290,000 tested, 0.37% active. purified LmPK, Kinase-Glo ATP luminescence, 1 h. AID 1721. Potency, µM (top dose mostly 57.5 µM), hits mostly inhibitors
Target sequence (Q27686 whole entry, looked up): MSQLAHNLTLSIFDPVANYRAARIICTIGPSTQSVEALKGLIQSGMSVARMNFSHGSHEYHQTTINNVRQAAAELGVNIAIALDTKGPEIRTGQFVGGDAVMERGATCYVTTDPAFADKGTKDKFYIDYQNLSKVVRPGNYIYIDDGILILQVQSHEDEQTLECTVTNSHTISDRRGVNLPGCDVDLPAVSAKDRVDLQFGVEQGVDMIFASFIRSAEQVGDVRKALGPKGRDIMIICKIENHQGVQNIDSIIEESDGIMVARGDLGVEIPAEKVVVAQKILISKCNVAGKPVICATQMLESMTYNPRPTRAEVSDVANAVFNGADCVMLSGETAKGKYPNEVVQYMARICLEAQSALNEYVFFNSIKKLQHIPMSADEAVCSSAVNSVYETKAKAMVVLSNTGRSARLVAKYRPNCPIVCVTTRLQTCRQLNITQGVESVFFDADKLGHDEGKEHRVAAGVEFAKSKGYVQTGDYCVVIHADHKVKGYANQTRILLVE
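Pyruvate kinase activity monitored as ATP production (luciferase luminescence). Conditions: 0.1 nM enzyme, 0.5 mM PEP, 0.1 mM ADP, 1 h, RT; normalized against uninhibited and no-enzyme wells.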
AMA1-RON2 inh = inhibitors of Plasmodium falciparum AMA1-RON2 interaction | AlphaScreen AMA1-biotinylated RON2 peptide binding | Potency, µM (titrated, usually from 58.2 µM), usual class: inhibitors | 360,000 tested, 0.2% active | AID 720542; note: nearly all actives have a fitted effect of over 45% in size
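AMA1 (3D7) with his tag at 25 nM final met compounds first, then biotinylated RON2 peptide at 25 nM; detection used donor plus acceptor beads, 10 µg/mL apiece, read by AlphaScreen after 30 min at room temperature.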
Hits are given with their value; n = inactive; u = inconclusive; x = no result shown; ! = not confirmed by another sample; [ ] = dose if it differs, or a comment. Unless noted, calls come from the whole dose curve; as a rule, active = well fitted curve in the direction sought with a large enough effect; inconclusive = small, poorly fitted or top-dose-only effect, or another doubt; inactive = no such curve, though single readings can be large; an effect the other way counts as inactive or inconclusive.

SMILES | RE007 growth inh | Sm TGR inh | TbPYK inhibitor | LmPK inh | AMA1-RON2 inh
NS(=O)(=O)c1ccc(Oc2ccc(S(N)(=O)=O)cc2)cc1 | n | n | n | n | n
O=C1CC(N2CCN(c3ccccc3)CC2)C(=O)N1c1ccc2c(c1)OCO2 (stereo not drawn) | n | n | n | n | n
Cc1cc(C)c(OCC(=O)OCCNC(=O)c2cccnc2)c(C)c1 | n | 35µM | n | n | n
COCc1ccc(O)c2ncccc12 | u | n | u | n | 25.1µM
C=CS(=O)(=O)c1ccc(Oc2ccc(S(=O)(=O)C=C)cc2)cc1 | n | 2.5µM | n | n | n
CCOc1ccc(N(CC)S(=O)(=O)N2CCCC(C(=O)Nc3cc(Cl)ccc3C)C2)cc1 (stereo not drawn) | x | n | n | x | x
Oc1ccc(COCc2ccc(F)cc2)c2cccnc12 | x | 35.5µM | x | x | x
O=C1CSC(=S)N1N=Cc1cccc(OCc2ccccc2)c1 | n | x | n | x | n
O=C(Oc1cccc2cccnc12)c1cccc(N2C(=O)C3C4CCC(C4)C3C2=O)c1 (stereo not drawn) | 16µM | n | u | n | n
Cc1ccc(OCC(=O)NCc2ccco2)cc1C | u | 35.5µM | n | n | n
CC(=O)Nc1ccc(NC(=O)CCc2c(C)nc3c(c(C)nn3-c3ccc(C)cc3)c2C)cc1 | x | n | n | x | x
Cc1ccccc1C(=O)Nc1nnc(S(=O)(=O)N2CCc3ccccc32)s1 | x | n | n | x | x
C=CC(=O)N=c1sc2ccccc2n1-c1ccccc1 | n | 40µM | n | n | n
COc1ccc(-c2nc3ccccc3n3c(-c4ccccc4)c4c(=O)n(C)c(=O)n(C)c4c23)cc1OC | x | n | n | x | x
Nc1ccn([C@@H]2O[C@H](CO)[C@H](O)C2(F)F)c(=O)n1 | x | x | n | x | x
CCN1Cc2cccc(C(=O)Nc3ccc(F)cc3)c2C1=O | x | n | n | x | x
Cc1ccc2nc(COc3ccccc3NC(=O)C(C)(C)C)cc(=O)n2c1 | x | n | n | x | x
N#CC1=C2SCN(c3ccccc3)CN2C(=O)CC1c1cccs1 (stereo not drawn) | n | u | u | n | n
O=c1c2c3c(sc2n2cnnc2n1-c1ccccc1)N(Cc1ccccc1)CCC3 | n | 25.1µM | n | n | n
Cc1ccc(-n2c(=O)c3sc4ccccc4c3n(C)c2=O)cc1F | x | n | n | x | x
COc1ccccc1N1C(=O)CC(Nc2ccc(N3CCOCC3)cc2)C1=O (stereo not drawn) | n | 20µM | n | n | n
Cc1ccc(-c2nn(-c3ccc(F)cc3F)c3c2cnc2ccc(F)cc23)cc1 | x | n | n | x | x
CC(NC(=O)/C=C/c1ccco1)c1nc2ccccc2n1Cc1c(Cl)cccc1Cl (stereo not drawn) | n | 25µM | n | n | n[2.32 µM]
O=C(CS(=O)(=O)c1cccc2nsnc12)NCc1ccccc1 | x | n | n | x | x
CC1(C)CC(=O)C2=C(C1)OC(N)=C(C#N)C2c1ccccc1[N+](=O)[O-] (stereo not drawn) | n | 22µM | n | n | n
SMILES | RE007 growth inh | Sm TGR inh | TbPYK inhibitor | LmPK inh | AMA1-RON2 inh
CCc1noc(-c2ccc(N3CCC(C)CC3)c([N+](=O)[O-])c2)n1 | x | n | n | x | x
CSc1nnc(N2C(=O)C(O)=C(C(=O)c3ccco3)C2c2ccccc2F)s1 (stereo not drawn) | n | u | u | n | n
COc1cc(SC)ccc1C(=O)Nc1nc2ccccc2[nH]1 | 4µM | n | u | n | n
Cc1ccc2c(c1)[C@]13CCCC[C@@H]1[C@@H](C2)N(C)CC3 | x | x | n | x | x
C=CCN1CC[C@]23c4c5ccc(O)c4O[C@H]2C(=O)CC[C@@]3(O)[C@H]1C5 | n | 45µM! | n | n | n
Cc1ccc(C)c(N(C)C(=O)CCNC(=O)Cn2cnc3ccccc3c2=O)c1 | x | n | n | x | x
O=C(CCCN1C(=O)c2ccccc2C1=O)Nc1sc2c(c1C(=O)NCc1ccco1)CCC2 | n | 39.8µM | n | n | n
COc1ccc(-c2c3c(cc4ncn(Cc5ccccc5)c24)COC3=O)cc1 | n | 32µM | n | x | n
NS(=O)(=O)c1ccc(NC(=S)Nc2ccc(F)c(F)c2)cc1 | n | 25µM | n | n | n
CCn1c(SCC(=O)N/N=C/C=C\c2ccco2)nc2ccccc21 | n | 22µM | n | n | n
CSc1ccc(Nc2nn(-c3ccc(OC(F)(F)F)cc3)nc2C(C)=O)cc1 | x | n | n | x | x
CN(C(=O)CC1C(=O)NCCN1CC(c1ccccc1)c1ccccc1)C(C1CC1)C1CC1 (stereo not drawn) | n | 45µM | n | n | n
O=C1CC(SC2=NCCS2)C(=O)N1c1ccc(Cl)cc1 (stereo not drawn) | n | 56µM | n | n | n
COc1ccc(NC(=O)CC2C(=O)N(c3ccc(OC)cc3)C(=O)N2C2CCCCC2)cc1 (stereo not drawn) | x | 56µM | n | x | x
CCC(C)N(CC(=O)Nc1cccc(C)c1C)C(=O)CCl (stereo not drawn) | n | 20µM | n | n | n
O=C(CCl)N(c1ccccc1)C1CCCCC1 | n | 3.16µM | n | n | n
C/C=C/C=C\C(=O)Nc1cccc(C2=NOC3(C2)C[C@@H](C(N)=O)N(C(=O)c2cc([N+](=O)[O-])cc([N+](=O)[O-])c2C)C3)c1 (stereo partly drawn) | n | 2.82µM | n | n | n
O=c1c(Cl)c(Cl)cnn1Cc1ccc(F)cc1 | n | 20µM | n | n | n
COc1ccc(N2C(=O)CC(Sc3ncn[nH]3)C2=O)c(OC)c1 (stereo not drawn) | n | 0.282µM | u | n | n
COC(=O)c1sc(NC(=O)c2ccc(C)o2)nc1C | n | n | n | u | n
O=C(Cc1cccs1)N/N=C/c1ccco1 | n | n | n | n | n[11.6 µM]
CC(/C=N/NC(=O)Cn1cnc2c1c(=O)n(C)c(=O)n2C)=C\c1ccco1 | n | 25µM | n | n | n
Cc1c(C(=O)NCc2ccc(Cl)cc2)sc2nc3n(c(=O)c12)CCCC3 | x | u | n | x | x
Cc1ccc(N/N=C/c2c(O)n(-c3ccccc3)c(=O)[nH]c2=O)cc1 | n | 18µM | n | n | n
COc1ccc(-c2nc(CS(=O)CC(=O)NCCC3=CCCCC3)c(C)o2)cc1 (stereo not drawn) | n | 40µM | n | n | n
SMILES | RE007 growth inh | Sm TGR inh | TbPYK inhibitor | LmPK inh | AMA1-RON2 inh
CN(C)NC1CCS(=O)(=O)C1 (stereo not drawn) | n | 1.6µM | n | n | n
Cc1ccc(N2CCN(C(=O)C3CCN(c4ncnc5c4nc4n5CCCCC4)CC3)CC2)c(C)c1 | x | n | n | x | x
Cc1cc(=O)oc2cc(NC(=S)NCc3cccnc3)ccc12 | n | 39.8µM | n | n | n
O=C(CN1C(=O)CC(c2ccco2)Sc2ccccc21)NCc1ccc2c(c1)OCO2 (stereo not drawn) | n | n | n | n | n
c1ccc(-c2nc(-c3ccccn3)nc(-c3ccccn3)n2)nc1 | n | n | n | n | n
Cc1ccc(-n2cc(C(=O)Oc3cccc(C)c3)c3ccccc3c2=O)cc1 | x | n | n | x | x
